Calls of active or inactive are those of the source. Unless noted, no stated cut-off is given here; in the data, active means inhibition above about 28%; inactive means the rest.
Experiments:
[1] = target: Nuclear receptor coactivator 3 (Homo sapiens) (UniProt Q9Y6Q9); assay: NCOA3 GAL4-fusion reporter inhibition – cell-based, luminescence, quadruplicate, confirmation (AID 588792;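 active means mean inhibition over 43.08%, the solvent-only control mean plus 3 SD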;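 further: 0% = DMSO treated cells and 100% = gossypol at 36 µM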); details: HEK293 GAL4-SRC3 luciferase reporter, at 3.6 µM, stronger effect = higher value
[2] = tested on: transactivating tegument protein VP16 (Human herpesvirus 1), Gal4-VP16 luciferase reporter; assay: repression of VP16-driven luciferase reporter – cell-based, luminescence, high throughput, counter-screen for SRC3 inhibitor project (AID 588794; in the data active means inhibition above about 30%); details: mammalian cells, at 3.6 µM, stronger effect = higher value
[3] = target: Nuclear receptor coactivator 1 (Homo sapiens) (UniProt Q15788); assay: NCOA1 GAL4-fusion reporter inhibition – cell-based, luminescence, quadruplicate, confirmation (AID 588820;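 active means mean inhibition above 46.68%, the untreated control wells mean plus 3 SD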;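 further: 0% = DMSO wells and 100% = gossypol 36 µM treated wells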); details: HEK293 GAL4-SRC1 luciferase reporter, at 3.6 µM, stronger effect = higher value
[4] = repression of VP16-driven luciferase reporter – cell-based, luminescence, high throughput, counter-screen for SRC1 inhibitor project (AID 588824; in the data active means inhibition above about 25%); details: cell-based VP16 transactivation luciferase luminescence; at 3.6 µM; stronger effect = higher value
[5] = StAR promoter reporter inhibitors, counter-screen for LRH-1 inverse agonist project, cell-based, luminescence, high throughput (AID 651611); details: StAR promoter luciferase reporter counterscreen, at 3.6 µM, stronger effect = higher value
[6] = target: Nuclear receptor subfamily 5 group A member 2 (Homo sapiens) (UniProt O00482); assay: NR5A2 activity suppression in reporter cells – cell-based, luminescence, confirmation (AID 651613; in the data active means inhibition above about 42%;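 further: HEK293T cells co-transfected with LRH-1 and StAR promoter luciferase reporter; 0% = vehicle wells and 100% = parental cells lacking receptor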); details: cell-based LRH-1 luciferase reporter, inverse agonism; at 3.6 µM; stronger effect = higher value
[7] = target: Steroidogenic factor 1 (Homo sapiens) (UniProt Q13285); assay: inverse agonism at SF1 nuclear receptor – cell-based, luminescence, high throughput, counter-screen for LRH-1 inverse agonist project (AID 651614; in the data active means inhibition above about 44%;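 further: cells cotransfected with StAR promoter reporter and SF1 expression vector; 0% = vehicle on cells with receptor and 100% = vehicle on cells lacking receptor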); details: cell-based SF1 luciferase reporter, at 3.6 µM, stronger effect = higher value
[8] = compounds suppressing VP16-driven luciferase signal – cell-based, luminescence, high throughput, counter-screen for LRH-1 inverse agonist project (AID 651615; in the data active means inhibition above about 33%); details: Gal4-VP16 luciferase reporter cells, at 3.6 µM, stronger effect = higher value
[9] = tested on: transactivating tegument protein VP16 (Human herpesvirus 1); assay: compounds suppressing VP16-driven luciferase signal – cell-based, luminescence, single concentration, counter-screen for SRC2 inhibitor project (AID 652007; in the data active means inhibition above about 36%); details: cell-based VP16 transactivation luciferase reporter, at 8.9 µM, stronger effect = higher value
[10] = target: Nuclear receptor coactivator 2 (Homo sapiens) (UniProt Q15596); assay: inhibition of GAL4-SRC2 driven luciferase expression – cell-based, luminescence, HEK293, triplicate, confirmation (AID 652008;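 active means mean inhibition above 46.5%, the solvent-only control mean plus 3 SD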;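 further: 0% = DMSO-treated cells and 100% = Gossypol at 36 µM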); details: HEK293 GAL4-SRC2 luciferase reporter, at 8.9 µM, stronger effect = higher value
Chain of Nuclear receptor coactivator 2 (Homo sapiens) (Q15596 whole entry, looked up, the tested form may be a part): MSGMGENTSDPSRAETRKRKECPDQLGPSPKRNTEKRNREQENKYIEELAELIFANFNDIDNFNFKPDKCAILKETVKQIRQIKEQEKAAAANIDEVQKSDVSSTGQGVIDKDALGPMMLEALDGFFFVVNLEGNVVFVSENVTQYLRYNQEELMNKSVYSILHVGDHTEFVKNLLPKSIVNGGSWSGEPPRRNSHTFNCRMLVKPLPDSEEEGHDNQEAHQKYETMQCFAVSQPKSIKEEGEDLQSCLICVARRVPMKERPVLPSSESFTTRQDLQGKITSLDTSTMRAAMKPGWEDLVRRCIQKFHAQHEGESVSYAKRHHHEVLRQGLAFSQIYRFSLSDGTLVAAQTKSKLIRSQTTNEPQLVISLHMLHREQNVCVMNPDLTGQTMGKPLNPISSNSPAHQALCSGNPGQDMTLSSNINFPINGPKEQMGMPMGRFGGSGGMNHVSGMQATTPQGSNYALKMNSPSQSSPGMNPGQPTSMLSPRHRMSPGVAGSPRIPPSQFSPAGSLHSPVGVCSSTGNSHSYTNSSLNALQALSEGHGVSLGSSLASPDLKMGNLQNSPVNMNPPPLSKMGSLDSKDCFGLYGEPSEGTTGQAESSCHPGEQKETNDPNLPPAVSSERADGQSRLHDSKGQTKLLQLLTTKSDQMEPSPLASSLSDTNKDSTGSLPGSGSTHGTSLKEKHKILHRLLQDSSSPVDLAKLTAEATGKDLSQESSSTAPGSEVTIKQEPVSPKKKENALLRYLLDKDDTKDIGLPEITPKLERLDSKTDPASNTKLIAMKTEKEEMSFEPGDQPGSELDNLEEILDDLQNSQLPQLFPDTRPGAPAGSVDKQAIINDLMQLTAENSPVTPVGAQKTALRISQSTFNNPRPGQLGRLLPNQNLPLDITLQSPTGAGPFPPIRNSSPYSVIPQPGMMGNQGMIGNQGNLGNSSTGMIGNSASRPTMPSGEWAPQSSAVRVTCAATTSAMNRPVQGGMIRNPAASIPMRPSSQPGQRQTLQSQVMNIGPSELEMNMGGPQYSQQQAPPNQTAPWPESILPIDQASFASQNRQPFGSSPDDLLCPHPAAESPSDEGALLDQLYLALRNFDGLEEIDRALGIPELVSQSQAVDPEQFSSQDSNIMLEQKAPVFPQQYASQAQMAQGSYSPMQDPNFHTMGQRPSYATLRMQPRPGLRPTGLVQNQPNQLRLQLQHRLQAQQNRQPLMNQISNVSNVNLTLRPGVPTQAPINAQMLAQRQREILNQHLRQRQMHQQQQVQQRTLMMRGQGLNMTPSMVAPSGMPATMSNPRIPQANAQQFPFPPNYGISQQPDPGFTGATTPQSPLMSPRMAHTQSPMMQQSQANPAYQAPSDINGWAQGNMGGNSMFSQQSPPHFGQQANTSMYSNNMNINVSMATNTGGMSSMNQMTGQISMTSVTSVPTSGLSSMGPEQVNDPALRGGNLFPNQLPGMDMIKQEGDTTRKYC

Chain of Nuclear receptor coactivator 3 (Homo sapiens) (Q9Y6Q9 whole entry, looked up, the tested form may be a part): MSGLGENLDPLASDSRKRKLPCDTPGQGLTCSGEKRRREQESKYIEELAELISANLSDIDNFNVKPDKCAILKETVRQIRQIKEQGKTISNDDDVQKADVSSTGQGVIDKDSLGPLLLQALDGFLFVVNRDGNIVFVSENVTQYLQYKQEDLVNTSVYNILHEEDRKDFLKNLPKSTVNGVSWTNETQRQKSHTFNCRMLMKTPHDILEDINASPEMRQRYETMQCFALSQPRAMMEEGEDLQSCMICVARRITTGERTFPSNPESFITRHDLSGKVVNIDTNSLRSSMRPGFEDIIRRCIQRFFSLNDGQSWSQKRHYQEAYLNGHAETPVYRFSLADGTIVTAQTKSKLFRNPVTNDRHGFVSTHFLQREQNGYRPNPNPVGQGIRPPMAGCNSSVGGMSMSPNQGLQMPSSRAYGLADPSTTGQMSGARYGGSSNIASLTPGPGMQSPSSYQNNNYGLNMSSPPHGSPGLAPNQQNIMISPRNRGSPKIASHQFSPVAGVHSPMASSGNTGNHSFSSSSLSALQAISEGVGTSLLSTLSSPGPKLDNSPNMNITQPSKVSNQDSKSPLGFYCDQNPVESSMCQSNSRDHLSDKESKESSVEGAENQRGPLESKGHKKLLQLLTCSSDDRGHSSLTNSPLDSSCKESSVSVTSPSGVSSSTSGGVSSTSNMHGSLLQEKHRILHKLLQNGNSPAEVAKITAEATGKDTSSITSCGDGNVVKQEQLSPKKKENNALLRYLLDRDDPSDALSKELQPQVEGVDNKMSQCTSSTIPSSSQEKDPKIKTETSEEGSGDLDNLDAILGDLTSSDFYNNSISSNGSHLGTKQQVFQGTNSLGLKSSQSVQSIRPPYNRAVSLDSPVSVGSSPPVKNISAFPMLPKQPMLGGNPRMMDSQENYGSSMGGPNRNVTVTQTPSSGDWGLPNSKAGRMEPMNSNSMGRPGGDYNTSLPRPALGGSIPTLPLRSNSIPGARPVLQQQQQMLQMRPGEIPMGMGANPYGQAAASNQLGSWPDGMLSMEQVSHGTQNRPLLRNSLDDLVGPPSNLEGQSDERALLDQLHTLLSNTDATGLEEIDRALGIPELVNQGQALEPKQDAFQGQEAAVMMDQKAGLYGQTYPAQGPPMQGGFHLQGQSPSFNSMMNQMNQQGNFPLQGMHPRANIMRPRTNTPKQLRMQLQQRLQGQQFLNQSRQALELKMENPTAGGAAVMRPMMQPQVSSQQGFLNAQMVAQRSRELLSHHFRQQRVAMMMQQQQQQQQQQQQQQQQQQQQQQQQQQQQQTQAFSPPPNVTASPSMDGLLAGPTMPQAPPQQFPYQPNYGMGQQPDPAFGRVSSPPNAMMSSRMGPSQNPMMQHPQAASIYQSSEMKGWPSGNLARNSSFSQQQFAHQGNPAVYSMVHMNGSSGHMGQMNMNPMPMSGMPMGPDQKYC
Chain of Nuclear receptor coactivator 1 (Homo sapiens) (Q15788 whole entry, looked up, the tested form may be a part): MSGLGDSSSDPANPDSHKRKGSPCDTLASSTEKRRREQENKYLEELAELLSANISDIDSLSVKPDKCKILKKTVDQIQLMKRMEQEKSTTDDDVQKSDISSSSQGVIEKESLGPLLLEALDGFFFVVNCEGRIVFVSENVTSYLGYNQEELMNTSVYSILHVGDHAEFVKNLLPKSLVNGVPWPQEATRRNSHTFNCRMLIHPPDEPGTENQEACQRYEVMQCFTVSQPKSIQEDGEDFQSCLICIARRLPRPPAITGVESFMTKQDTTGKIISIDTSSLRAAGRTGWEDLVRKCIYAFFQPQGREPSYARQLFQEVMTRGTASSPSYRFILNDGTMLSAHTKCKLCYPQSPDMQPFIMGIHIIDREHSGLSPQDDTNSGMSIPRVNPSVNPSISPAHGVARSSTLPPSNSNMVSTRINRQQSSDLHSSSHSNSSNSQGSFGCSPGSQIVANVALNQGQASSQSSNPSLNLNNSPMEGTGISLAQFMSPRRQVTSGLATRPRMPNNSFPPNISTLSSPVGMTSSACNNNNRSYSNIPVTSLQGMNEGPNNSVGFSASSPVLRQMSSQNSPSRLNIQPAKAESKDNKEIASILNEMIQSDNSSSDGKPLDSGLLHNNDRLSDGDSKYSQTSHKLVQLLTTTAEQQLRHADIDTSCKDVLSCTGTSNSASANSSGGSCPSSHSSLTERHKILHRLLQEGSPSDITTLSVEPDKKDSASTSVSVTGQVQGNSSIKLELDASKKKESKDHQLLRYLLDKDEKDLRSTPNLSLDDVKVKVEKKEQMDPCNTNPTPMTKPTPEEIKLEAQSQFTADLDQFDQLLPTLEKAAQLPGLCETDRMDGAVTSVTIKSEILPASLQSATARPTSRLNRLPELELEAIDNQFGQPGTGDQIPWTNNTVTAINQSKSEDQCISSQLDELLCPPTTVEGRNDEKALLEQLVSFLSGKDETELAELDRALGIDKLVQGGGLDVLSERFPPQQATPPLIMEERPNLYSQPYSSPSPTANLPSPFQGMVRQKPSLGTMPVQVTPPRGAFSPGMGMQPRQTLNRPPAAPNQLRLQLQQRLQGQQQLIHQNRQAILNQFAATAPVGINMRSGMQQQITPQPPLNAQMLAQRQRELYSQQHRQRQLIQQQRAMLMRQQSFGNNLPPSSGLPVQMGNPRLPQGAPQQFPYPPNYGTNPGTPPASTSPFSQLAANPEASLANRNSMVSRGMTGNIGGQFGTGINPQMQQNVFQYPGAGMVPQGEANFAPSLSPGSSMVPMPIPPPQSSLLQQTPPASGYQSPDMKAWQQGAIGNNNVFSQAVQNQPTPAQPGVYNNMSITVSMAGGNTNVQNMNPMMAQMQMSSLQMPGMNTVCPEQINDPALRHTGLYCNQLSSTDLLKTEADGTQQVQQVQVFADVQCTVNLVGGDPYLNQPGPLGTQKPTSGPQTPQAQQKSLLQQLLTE
Chain of Steroidogenic factor 1 (Homo sapiens) (Q13285 whole entry, looked up, the tested form may be a part): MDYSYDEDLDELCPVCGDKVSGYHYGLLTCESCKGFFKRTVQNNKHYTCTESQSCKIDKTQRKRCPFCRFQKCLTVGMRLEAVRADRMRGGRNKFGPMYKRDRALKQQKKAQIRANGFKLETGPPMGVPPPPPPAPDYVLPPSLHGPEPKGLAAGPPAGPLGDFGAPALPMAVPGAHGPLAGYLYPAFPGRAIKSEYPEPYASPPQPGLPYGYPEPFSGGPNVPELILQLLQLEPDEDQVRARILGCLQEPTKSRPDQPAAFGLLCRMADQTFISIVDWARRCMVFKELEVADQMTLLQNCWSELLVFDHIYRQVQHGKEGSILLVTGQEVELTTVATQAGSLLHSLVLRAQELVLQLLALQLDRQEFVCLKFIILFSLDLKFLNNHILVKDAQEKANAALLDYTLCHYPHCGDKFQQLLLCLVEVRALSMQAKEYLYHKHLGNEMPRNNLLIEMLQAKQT

Compound | inhibition [1] | inhibition [2] | inhibition [3] | inhibition [4] | inhibition [5] | inhibition [6] | inhibition [7] | inhibition [8] | inhibition [9] | inhibition [10]
COc1ccccc1C(=O)Nc1nc2ccccc2[nH]1 | 79.4% (active) | 72.7% (active) | 58.5% (active) | 75.2% (active) | 75.3% (active) | 75.4% (active) | 83.8% (active) | 66.3% (active) | 89.6% (active) | 93.8% (active)
COc1cccc(N2CCN(c3ncnc4c3cnn4-c3ccc(C)cc3C)CC2)c1 | 88.3% (active) | 81.1% (active) | 54.6% (active) | 86.2% (active) | 83.2% (active) | 97.4% (active) | 89.8% (active) | 90.2% (active) | 81.1% (active) | 72.1% (active)
C=C1C(=O)OC2CC1C(OC(C)=O)CC(C)=CCCC(C)=CCCC2(C)O (stereo not given) | 0.28% (inactive) | 39.9% (active) | 23.6% (inactive) | 34.9% (active) | 39.1% (active) | 25.2% (inactive) | 25% (inactive) | 56% (active) | 26.4% (inactive) | 38.7% (inactive)
COc1ccc(CC2C(=O)NC(C)C(=O)N(C)C3Cc4ccc(cc4)Oc4cc(ccc4O)CC(C(=O)NC(C)C(=O)NC(C)C(=O)N2C)N(C)C3=O)cc1 (stereo not given) | 97.6% (active) | 96.4% (active) | 90.6% (active) | 95% (active) | 96% (active) | 110% (active) | 98.6% (active) | 97.2% (active) | 82.2% (active) | 76.9% (active)
COC(=O)c1ccc2nc(Nc3nc4c(F)cc(F)cc4s3)sc2c1 | 23.9% (inactive) | 40.6% (active) | -34.6% (inactive) | 36.7% (active) | 28.2% (active) | -92.1% (inactive) | 25.5% (inactive) | -29.2% (inactive) | -2.64% (inactive) | 61.1% (active)

— PubChem BioAssay
